# According to PubChem BioAssay (NCATS):
# Unmarked numbers belong to inactive results. Results filed as inconclusive are left out. Activity calls are given as the source filed them. Unless noted, the call rests on the fitted dose curve; in most records, active means well fitted curve in either direction with a large enough effect (not every such curve was filed as active); inconclusive means small, poorly fitted or top-dose-only effect, or another doubt; inactive means flat fitted curve, though single readings scatter.
# Assays:
# [1] = molecular target: Lysosomal acid glucosylceramidase (Homo sapiens) (UniProt P04062); experiment: Glucocerebrosidase-p2 (AID 348; in the data active means potency below about 10 µM; further: potency means the concentration at half of the fitted maximal effect); conditions: purified GBA, blue fluorogenic substrate, 40 min
# Outline: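 Compounds titrated from 0.6 nM upwards against 0.2 nM enzyme in pH 5.9 citric acid/KH2PO4, taurocholate, tween-20; blue fluorogenic substrate 80 uM, 40 min room temperature, stopped and read Ex 365/Em 440 for AC50.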
# [2] = AP1 Signaling Pathway (AID 357); conditions: ME-180 AP-1-bla reporter, EGF-induced, beta-lactamase ratio, 5 h; at 7.69 µM (top of the series) unless noted;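 further: ME-180 reporter cells stimulated with EGF at its EC50 level; on the % scale 0 is the no-effect control and ±100 the full control effect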
# Outline: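 Modulation of EGF-driven AP-1 transcription was assessed with a beta-lactamase reporter in ME-180 cells. Compound and EC50 EGF were co-incubated 5 hours at 37 °C before 2.5-hour CCF4 loading at room temperature and dual-emission reading.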
# [3] = molecular target: Cytochrome P450 1A2 (Homo sapiens) (UniProt P05177); experiment: p450-cyp1a2 (AID 410; calls by dose curve; further: potency means the concentration at half of the fitted maximal effect); conditions: recombinant CYP1A2, luciferin-ME demethylation, luminescence; series mostly up to 57 µM
# Outline: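 Luminescent readout of luciferin formed from Luciferin-ME by human CYP1A2; data normalized against complete inhibition by 57 uM furafylline. Enzyme 20nM, substrate 100uM at Km, 100mM KPO4 buffer, 60 min reaction at room temperature.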
# [4] = NFAT Signaling Pathway (AID 444); conditions: Jurkat NFAT-bla M1, carbachol, beta-lactamase ratio, 5 h; at 7.69 µM (top of the series) unless noted;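 further: carbachol stimulus at about its EC50 of 1 µM final; on the % scale 0 is the no-effect control and ±100 the full control effect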
# Outline: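 Read-out: CCF4 FRET ratio (460 nm/530 nm) after 1 h RT dye loading, used for %activity and AC50 from titration series. Cells: Jurkat NFAT-β-lactamase/M1 line, treated with compound plus 1 uM carbachol for 5 h, 37 °C.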
# [5] = molecular target: Glucocorticoid receptor (Homo sapiens) (UniProt P04150); experiment: GR-EFC Redistribution (AID 451; calls by dose curve; further: potency means the concentration at half of the fitted maximal effect); conditions: CHO-K1 GR-EFC translocation, beta-gal luminescence, 2 h
# Outline: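 Translocation of GR-ED fusion to nuclear EA restores b-gal, read by luminescence after 1 h room-temperature detection. Engineered CHO-K1 biosensor cells, 1,000/well, exposed 2 h at 37 C to titrations up to 46 uM final.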
# [6] = molecular target: Mitogen-activated protein kinase 10 (Mus musculus) (UniProt Q61831); experiment: JNK3 AlphaScreen Assay (AID 530); conditions: JNK3 lysate, c-Jun phosphorylation; series mostly up to 57.1 µM;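 further: kinase came from lysate of stimulated human HepG2 cells; signal reports phosphorylation of biotinylated GST-cJun 1-79 at Ser73 with 10 µM ATP; on the % scale 0 is the no-effect control and ±100 the full control effect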
# Outline: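 Compound titrations were preincubated 15 minutes at room temperature with substrate, antibody and pre-activated JNK3-containing HepG2 lysate. Reactions were started with 10 uM ATP and stopped with EDTA-containing bead buffer for AlphaScreen detection.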
# [7] = molecular target: 3',5'-cyclic-AMP phosphodiesterase 4B (Homo sapiens) (UniProt Q07343); experiment: qHTS Assay for Inhibitors of PDE-IV (AID 607; active means well fitted activation curve with a large enough effect in the main read-out, with a control signal flat, not every such curve was filed as active; further: % of control where 0% means no effect); conditions: HEK293 ACTOne CNG channel cells, membrane potential fluorescence; series mostly up to 22.9 µM
# Outline: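 The readout is membrane depolarisation from a cAMP-sensing CNG channel, detected with a potential dye at ex 535/em 590. Cells were HEK293-derived (endogenous PDE-IV) at 1000 cells/well, titrated up to 22.9 uM final.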
# [8] = Primary qHTS for small molecule stabilizers of the endoplasmic reticulum resident proteome: Secreted ER Calcium Modulated Protein (SERCaMP) assay (AID 1508630; active means well fitted curve in the direction sought with a large enough effect; an effect the other way counts as inactive or inconclusive; further: on the % scale 0 is the no-effect control and ±100 the full control effect); conditions: SH-SY5Y GLuc-SERCaMP (Gaussia luciferase released on ER calcium loss) secretion, thapsigargin, luminescence; series mostly up to 38.4 µM
# Outline: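 GLuc-SERCaMP-expressing SH-SY5Y cells, pretreated 16 h with compound, are challenged with thapsigargin to empty ER calcium stores; after 4 h, coelenterazine is added directly to the medium and luminescence is imaged.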
# [9] = Stat Signaling Pathway (AID 446); conditions: ME-180 SIE beta-lactamase reporter, IL-6 stimulated, 5 h; at 7.69 µM (top of the series) unless noted
# Outline: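 Screening format detects activators and inhibitors alike: ME-180 SIE-bla cells stimulated at 40 pM IL-6 for 5 hrs with compound, then dual-emission beta-lactamase read at 405 nm excitation.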
# [10] = molecular target: Glucocorticoid receptor (Homo sapiens) (UniProt P04150); experiment: GR-GFP Redistribution (AID 450;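 active means compounds whose dose series gives a full or clear partial fitted curve of increased nuclear translocation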; further: potency means the concentration at half of the fitted maximal effect); conditions: U2OS GR-GFP nuclear translocation, laser cytometry, 2 h
# [11] = molecular target: Cytochrome P450 3A4 (Homo sapiens) (UniProt P08684); experiment: qHTS Assay for Activators of Cytochrome P450 3A4 (AID 885; active means well fitted curve in the direction sought with a large enough effect; an effect the other way counts as inactive or inconclusive; further: nearly all actives have a fitted effect of over 65% in size); conditions: recombinant CYP3A4, Luciferin-PPXE luminescence, 60 min; series mostly up to 57.1 µM
# Outline: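 Steps: enzyme/substrate mix dispensed; compound added, 10 min RT; NADPH regeneration solution added, 60 min RT; luciferin detection buffer stops reaction; 20 min later luminescence measured.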
# [12] = Confirmation and Secondary Assay for Modulators of Hemoglobin Beta Chain Splicing at IVS2 654 locus (AID 910; active means well fitted curve in the direction sought with a large enough effect; an effect the other way counts as inactive or inconclusive;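 further: HeLa cells stably carrying EGFP split by mutant beta-globin IVS2-654 intron; per-well total GFP intensity by laser scanning cytometry after 2-day treatment; % of control where 0% means no effect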); conditions: HeLa EGFP-654 splicing reporter, GFP fluorescence, 48 h; series mostly up to 38.3 µM
# Outline: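 Readout: per-well total peak green fluorescence (488 nm ex, 500–520 nm em) from objects 5–250 µm, reflecting correct splicing of an EGFP-654 reporter. Compounds were applied for 2 days at 37 °C to overnight-plated HeLa EGFP-654 cells; controls were DMSO and 500 nM IVS2-654 PNA.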
# [13] = Confirmation and Secondary Assay for Modulators of Hemoglobin Beta Chain Splicing at IVS2 705 locus (AID 930; active means well fitted curve in the direction sought with a large enough effect; an effect the other way counts as inactive or inconclusive;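 further: HeLa cells stably expressing the EGFP-705 splicing reporter; GFP fluorescence per well restored by corrected splicing of the IVS2-705 intron in EGFP; % of control where 0% means no effect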); conditions: HeLa EGFP-705 splicing reporter, GFP fluorescence, 48 h; series mostly up to 38.3 µM
# Outline: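 HeLa IVS2-705 EGFP reporter cells, 500/well, compound 2 d at 37C; correct splicing yields fluorescent EGFP. Control: 500 nM antisense PNA. Read-out: total peak GFP intensity.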
# [14] = molecular target: Ubiquitin carboxyl-terminal hydrolase 1 (Homo sapiens) (UniProt O94782); experiment: Inhibitors of USP1/UAF1: Pilot qHTS (AID 504865; active means well fitted curve in the direction sought with a large enough effect; an effect the other way counts as inactive or inconclusive;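 further: rhodamine fluorescence freed from ubiquitin-rhodamine substrate followed over time; top concentration of the series differs between compounds; on the % scale 0 is the no-effect control and ±100 the full control effect; nearly all actives have a fitted effect of over 35% in size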); conditions: purified USP1/UAF1, Ub-rhodamine cleavage fluorescence; series mostly up to 54.9 µM
# Outline: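 USP1/UAF1 complex (1nM) preincubated with compound 15 min at room temperature, then Ub-Rho substrate (150nM final) added. Fluorescence read kinetically at 480/540 nm, 6 reads every 60 seconds. Buffer: 50mM HEPES pH 7.8, 0.5mM EDTA, 0.1 mg/ml BSA, 1mM TCEP, 0.01% Tween-20.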
# [15] = molecular target: Cytochrome P450 2C9 (Homo sapiens) (UniProt P11712); experiment: qHTS Assay for Inhibitors and Substrates of Cytochrome P450 2C9 (AID 883; active means well fitted curve in the direction sought with a large enough effect; an effect the other way counts as inactive or inconclusive; further: on the % scale 0 is the no-effect control and ±100 the full control effect; nearly all actives have a fitted effect of over 60% in size); conditions: recombinant CYP2C9, luciferin-H luminescence, 60 min; series mostly up to 57.1 µM
# Outline: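 Inhibition of CYP2C9 is scored as loss of luminescence, with 57uM sulphaphenazole defining 100% inhibition. Substrate Luciferin-H is used at 100uM, equal to its KM; enzyme at 10nM in 25mM KPO4, 60 min at 37C with NADPH regeneration.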
# [16] = molecular target: Cytochrome P450 2C19 (Homo sapiens) (UniProt P33261); experiment: qHTS Assay for Inhibitors and Substrates of Cytochrome P450 2C19 (AID 899; active means well fitted curve in the direction sought with a large enough effect; an effect the other way counts as inactive or inconclusive; further: nearly all actives have a fitted effect of over 60% in size; further: potency means the concentration at half of the fitted maximal effect); conditions: recombinant CYP2C19, luciferin-H EGE luminescence; series mostly up to 57.1 µM
# Outline: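 5nM enzyme + 10uM Luciferin-H EGE (=KM), 50mM KPO4; cpd pin-transferred, 10 min 37C; NADPH regen, 60 min 37C; stopped w/ luciferin detection reagent, 20 min; luminescence. Normalized to 57uM ketoconazole (AC100).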
# Lysosomal acid glucosylceramidase (Homo sapiens), sequence (P04062 whole entry, looked up): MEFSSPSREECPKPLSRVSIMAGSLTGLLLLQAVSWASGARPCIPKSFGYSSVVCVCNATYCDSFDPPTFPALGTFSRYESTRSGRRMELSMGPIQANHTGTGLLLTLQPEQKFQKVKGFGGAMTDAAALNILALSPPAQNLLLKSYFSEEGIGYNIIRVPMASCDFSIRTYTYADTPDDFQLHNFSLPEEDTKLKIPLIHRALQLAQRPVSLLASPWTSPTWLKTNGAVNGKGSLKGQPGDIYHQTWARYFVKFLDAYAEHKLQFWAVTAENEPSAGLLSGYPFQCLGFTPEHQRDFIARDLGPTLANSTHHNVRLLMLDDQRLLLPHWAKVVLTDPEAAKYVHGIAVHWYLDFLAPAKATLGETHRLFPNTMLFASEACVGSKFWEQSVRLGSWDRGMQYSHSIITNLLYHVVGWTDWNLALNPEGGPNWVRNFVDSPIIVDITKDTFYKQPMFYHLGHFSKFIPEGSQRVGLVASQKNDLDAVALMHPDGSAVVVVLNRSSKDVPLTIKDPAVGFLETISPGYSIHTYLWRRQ
# 3',5'-cyclic-AMP phosphodiesterase 4B (Homo sapiens), sequence (Q07343 whole entry, looked up): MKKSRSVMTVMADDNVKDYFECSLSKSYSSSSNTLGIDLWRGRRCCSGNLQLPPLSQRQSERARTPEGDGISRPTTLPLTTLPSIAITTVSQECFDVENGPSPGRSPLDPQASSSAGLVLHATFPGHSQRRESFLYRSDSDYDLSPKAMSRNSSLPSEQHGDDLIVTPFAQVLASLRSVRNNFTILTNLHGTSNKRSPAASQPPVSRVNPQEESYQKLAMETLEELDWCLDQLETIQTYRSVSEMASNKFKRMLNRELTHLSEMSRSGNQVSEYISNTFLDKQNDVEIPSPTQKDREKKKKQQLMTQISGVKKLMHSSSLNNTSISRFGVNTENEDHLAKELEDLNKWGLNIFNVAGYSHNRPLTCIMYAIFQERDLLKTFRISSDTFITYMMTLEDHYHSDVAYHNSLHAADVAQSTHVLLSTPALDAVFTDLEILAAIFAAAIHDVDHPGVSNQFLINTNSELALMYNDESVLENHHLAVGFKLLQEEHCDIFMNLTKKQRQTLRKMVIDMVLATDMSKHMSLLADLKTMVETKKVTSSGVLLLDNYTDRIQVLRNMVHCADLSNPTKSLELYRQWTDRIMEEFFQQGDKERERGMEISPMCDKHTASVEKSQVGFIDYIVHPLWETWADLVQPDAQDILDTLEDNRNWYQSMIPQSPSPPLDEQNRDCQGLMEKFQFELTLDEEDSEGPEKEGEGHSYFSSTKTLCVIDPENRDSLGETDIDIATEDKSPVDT
# Glucocorticoid receptor (Homo sapiens), sequence (P04150 whole entry, looked up, the tested form may be a part): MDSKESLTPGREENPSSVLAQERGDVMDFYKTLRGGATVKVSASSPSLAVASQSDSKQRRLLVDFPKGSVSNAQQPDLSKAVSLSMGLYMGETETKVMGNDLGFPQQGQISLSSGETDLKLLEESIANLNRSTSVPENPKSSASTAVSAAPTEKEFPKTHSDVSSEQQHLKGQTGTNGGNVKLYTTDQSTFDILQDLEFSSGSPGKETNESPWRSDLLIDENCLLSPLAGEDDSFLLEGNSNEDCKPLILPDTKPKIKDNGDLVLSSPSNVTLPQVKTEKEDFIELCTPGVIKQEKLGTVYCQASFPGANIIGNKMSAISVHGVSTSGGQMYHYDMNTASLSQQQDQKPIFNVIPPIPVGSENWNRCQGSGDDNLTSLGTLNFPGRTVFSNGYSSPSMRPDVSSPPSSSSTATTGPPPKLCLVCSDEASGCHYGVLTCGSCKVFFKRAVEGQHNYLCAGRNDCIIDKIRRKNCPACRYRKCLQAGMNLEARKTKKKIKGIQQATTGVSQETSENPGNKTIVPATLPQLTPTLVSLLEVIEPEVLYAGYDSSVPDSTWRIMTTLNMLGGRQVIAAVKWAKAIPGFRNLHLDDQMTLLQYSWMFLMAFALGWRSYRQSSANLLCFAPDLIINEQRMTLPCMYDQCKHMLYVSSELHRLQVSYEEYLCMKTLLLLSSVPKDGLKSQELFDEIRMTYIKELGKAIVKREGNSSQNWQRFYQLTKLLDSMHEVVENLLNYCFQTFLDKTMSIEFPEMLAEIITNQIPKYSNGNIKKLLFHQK
# Cytochrome P450 3A4 (Homo sapiens), sequence (P08684 whole entry, looked up): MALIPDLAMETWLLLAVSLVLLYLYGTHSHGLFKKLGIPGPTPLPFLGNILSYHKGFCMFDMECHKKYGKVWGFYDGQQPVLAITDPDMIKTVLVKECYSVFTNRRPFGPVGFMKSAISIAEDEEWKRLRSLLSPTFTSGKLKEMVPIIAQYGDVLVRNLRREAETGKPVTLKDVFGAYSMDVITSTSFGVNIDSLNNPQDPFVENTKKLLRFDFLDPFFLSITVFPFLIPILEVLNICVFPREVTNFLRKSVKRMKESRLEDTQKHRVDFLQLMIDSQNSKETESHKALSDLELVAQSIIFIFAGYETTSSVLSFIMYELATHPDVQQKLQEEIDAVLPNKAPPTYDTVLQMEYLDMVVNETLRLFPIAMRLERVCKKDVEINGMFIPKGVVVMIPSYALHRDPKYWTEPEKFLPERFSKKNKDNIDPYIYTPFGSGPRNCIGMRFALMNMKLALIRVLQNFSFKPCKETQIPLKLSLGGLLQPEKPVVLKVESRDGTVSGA
# Cytochrome P450 1A2 (Homo sapiens), sequence (P05177 whole entry, looked up): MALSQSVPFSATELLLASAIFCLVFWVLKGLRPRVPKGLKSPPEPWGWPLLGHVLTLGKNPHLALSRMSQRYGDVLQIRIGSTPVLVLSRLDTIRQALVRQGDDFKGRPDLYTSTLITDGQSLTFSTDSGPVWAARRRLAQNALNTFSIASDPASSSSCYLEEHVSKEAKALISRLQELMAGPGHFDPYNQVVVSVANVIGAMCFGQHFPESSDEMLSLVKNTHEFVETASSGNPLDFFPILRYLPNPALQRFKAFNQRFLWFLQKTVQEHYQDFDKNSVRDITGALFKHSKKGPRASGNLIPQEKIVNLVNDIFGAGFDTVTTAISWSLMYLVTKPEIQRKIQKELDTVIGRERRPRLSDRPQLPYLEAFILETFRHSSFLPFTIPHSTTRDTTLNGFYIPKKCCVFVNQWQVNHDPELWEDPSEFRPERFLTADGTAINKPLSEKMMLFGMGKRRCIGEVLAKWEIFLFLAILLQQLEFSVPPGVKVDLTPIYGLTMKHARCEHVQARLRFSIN
# Cytochrome P450 2C19 (Homo sapiens), sequence (P33261 whole entry, looked up): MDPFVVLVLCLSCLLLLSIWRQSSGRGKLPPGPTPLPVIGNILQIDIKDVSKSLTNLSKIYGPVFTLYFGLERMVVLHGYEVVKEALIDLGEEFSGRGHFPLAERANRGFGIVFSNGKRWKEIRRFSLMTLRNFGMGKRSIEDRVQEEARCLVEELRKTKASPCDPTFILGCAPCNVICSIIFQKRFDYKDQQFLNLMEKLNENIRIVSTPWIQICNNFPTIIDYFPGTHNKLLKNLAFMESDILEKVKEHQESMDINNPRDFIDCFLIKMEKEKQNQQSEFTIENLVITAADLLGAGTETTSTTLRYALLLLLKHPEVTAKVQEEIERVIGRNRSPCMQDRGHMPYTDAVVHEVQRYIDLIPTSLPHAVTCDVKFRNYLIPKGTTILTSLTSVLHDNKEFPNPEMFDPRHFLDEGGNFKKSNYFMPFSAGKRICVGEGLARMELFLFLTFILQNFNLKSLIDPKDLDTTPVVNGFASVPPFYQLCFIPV
# Cytochrome P450 2C9 (Homo sapiens), sequence (P11712 whole entry, looked up): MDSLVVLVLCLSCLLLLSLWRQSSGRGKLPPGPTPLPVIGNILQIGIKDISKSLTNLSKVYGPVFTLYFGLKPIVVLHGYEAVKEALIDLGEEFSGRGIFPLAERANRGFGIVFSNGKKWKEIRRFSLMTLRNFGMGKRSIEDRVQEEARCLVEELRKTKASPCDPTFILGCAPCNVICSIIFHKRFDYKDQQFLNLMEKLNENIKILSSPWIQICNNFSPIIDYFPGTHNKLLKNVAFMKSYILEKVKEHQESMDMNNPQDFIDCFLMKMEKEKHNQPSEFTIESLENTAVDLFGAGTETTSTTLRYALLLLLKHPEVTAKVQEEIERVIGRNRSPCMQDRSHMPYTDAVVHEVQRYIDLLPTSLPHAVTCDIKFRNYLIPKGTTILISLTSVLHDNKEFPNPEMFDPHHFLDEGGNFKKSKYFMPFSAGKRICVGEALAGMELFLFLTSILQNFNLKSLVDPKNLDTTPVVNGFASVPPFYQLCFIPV
# Ubiquitin carboxyl-terminal hydrolase 1 (Homo sapiens), sequence (O94782 whole entry, looked up): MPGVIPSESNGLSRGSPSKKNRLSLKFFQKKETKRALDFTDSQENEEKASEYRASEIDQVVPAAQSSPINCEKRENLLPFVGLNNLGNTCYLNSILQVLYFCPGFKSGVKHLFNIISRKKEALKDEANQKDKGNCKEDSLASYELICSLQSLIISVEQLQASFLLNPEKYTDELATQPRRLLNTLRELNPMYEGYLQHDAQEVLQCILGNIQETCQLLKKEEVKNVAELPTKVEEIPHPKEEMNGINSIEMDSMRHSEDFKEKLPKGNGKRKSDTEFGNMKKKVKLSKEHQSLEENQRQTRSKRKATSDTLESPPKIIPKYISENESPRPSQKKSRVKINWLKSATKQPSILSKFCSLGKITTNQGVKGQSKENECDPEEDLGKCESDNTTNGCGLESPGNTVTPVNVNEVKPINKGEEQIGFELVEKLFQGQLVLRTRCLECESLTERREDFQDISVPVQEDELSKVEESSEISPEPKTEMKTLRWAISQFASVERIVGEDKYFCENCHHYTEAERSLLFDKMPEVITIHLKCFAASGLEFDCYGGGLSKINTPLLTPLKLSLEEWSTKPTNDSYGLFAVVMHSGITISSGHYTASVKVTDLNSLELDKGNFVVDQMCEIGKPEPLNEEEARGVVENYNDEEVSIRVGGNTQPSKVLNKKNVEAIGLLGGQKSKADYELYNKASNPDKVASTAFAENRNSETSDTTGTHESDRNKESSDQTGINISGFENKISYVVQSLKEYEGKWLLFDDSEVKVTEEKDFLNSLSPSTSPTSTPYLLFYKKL
smiles,measurement,setting,value
CC(=O)N1CCC2(CC1)CCN(c1ccc(-c3ccccc3)cc1)CC2,Potency,[1],> 11.4 µM
same,"activity change, negative = inhibition",[2],47.5%
same,Potency,[3],10 µM (active)
same,"activity change, negative = inhibition",[4],-28%
same,Potency,[5],> 46 µM
same,Potency,[6],inactive
same,Potency,[7],inactive
same,outcome,[8],inactive
Clc1ccccc1-c1cc(NCc2cccnc2)ncn1,Potency,[1],> 11.4 µM
same,"activity change, negative = inhibition",[2],-5.3%
same,Potency,[3],3.16 µM (active)
same,"activity, negative = inhibition",[9],6.36%
same,Potency,[10],> 46 µM
same,Potency,[5],> 46 µM
same,Potency,[6],inactive
same,Potency,[7],inactive
same,Potency,[11],inactive
same,Potency,[12],inactive
same,outcome,[13],inactive
same,Potency,[14],inactive
same,outcome,[8],inactive
CNc1nc(-c2ccc(N(C)C)cc2)nc2ccccc12,"activity change, negative = inhibition",[15],108% [at 2.29 µM]
O=C(Nc1ccccc1)N1CC2(CCN(C(=O)c3cc(C(F)(F)F)cc(C(F)(F)F)c3)CC2)C1,Potency,[15],inactive
O=S(=O)(c1ccccc1)N1CCC2(CCCN(Cc3nccs3)C2)CC1,Potency,[16],inactive
O=S(=O)(c1ccccc1)N1CCC2(CCCN(Cc3ccncc3)C2)CC1,Potency,[16],0.316 µM (active)
Cc1cnc(CNc2nc(-c3ccc4c(c3)OCO4)nc3ccccc23)cn1,Potency,[12],inactive
Cc1cnc(CNc2ncnc3ccc(-c4ccccc4C#N)cc23)cn1,Potency,[1],> 11.4 µM
same,"activity change, negative = inhibition",[2],9.76%
same,"activity change, negative = inhibition",[4],0.584%
same,"activity, negative = inhibition",[9],-10.7%
same,Potency,[10],> 46 µM
same,Potency,[5],> 46 µM
same,Potency,[6],inactive
same,Potency,[7],inactive
same,Potency,[12],inactive
same,outcome,[13],inactive
same,outcome,[8],inactive
O=C(c1csnn1)N1CCC2(CCCN(c3ncccn3)C2)CC1,Potency,[1],> 11.4 µM
same,"activity change, negative = inhibition",[2],5.51%
same,"activity change, negative = inhibition",[4],2.44%
same,"activity, negative = inhibition",[9],1.38%
same,Potency,[5],> 46 µM
same,Potency,[6],inactive
same,outcome,[8],inactive
O=C(Nc1cccc(F)c1)N1CCCC2(CCN(C(=O)c3csnn3)CC2)C1,Potency,[1],> 11.4 µM
same,"activity change, negative = inhibition",[2],-12.3%
same,"activity change, negative = inhibition",[4],-19.5%
same,"activity, negative = inhibition",[9],-9.38%
same,Potency,[5],> 46 µM
same,Potency,[6],inactive
same,Potency,[7],inactive
same,outcome,[8],inactive
COCCn1c(=O)c(-c2ccc(F)cc2)nc2cnc(Oc3cccc(Cl)c3)nc21,Potency,[1],> 11.4 µM
same,"activity change, negative = inhibition",[2],1.58%
same,"activity change, negative = inhibition",[4],-15.6%
same,"activity, negative = inhibition",[9],-8.51%
same,Potency,[10],> 9.22 µM
same,Potency,[5],> 46 µM
same,Potency,[6],inactive
same,Potency,[7],inactive
same,outcome,[8],inactive
COc1ccc(-c2nc3cnc(OC)nc3n(C3CC3)c2=O)cc1,Potency,[1],> 11.4 µM
same,"activity change, negative = inhibition",[2],-14.2%
same,"activity change, negative = inhibition",[4],-0.173%
same,"activity, negative = inhibition",[9],2.68%
same,Potency,[10],> 9.22 µM
same,Potency,[5],> 46 µM
same,Potency,[6],inactive
same,Potency,[7],inactive
same,Potency,[11],inactive
same,outcome,[8],inactive
